The supplement of paper PMC10849652
Of roughly 7,900 targets only a part is listed; those with a hit were picked by preference. About 0.6% of all pairs of compound and target were hits.

What was measured:
Test in all cases: log2 fold change, soluble protein after heating vs DMSO (PISA); higher = thermal stabilisation; K562 cells, 10 uM, 30 min; active = over 0.2 and 3.5 SD of the protein, either way, in both replicates (recomputed)
[1] = compound: CC1=C(C=C(C=C1)NC(=O)C2=CC(=CC=C2)C(C)(C)C#N)NC3=CC4=C(C=C3)N=CN(C4=O)C
Summary of the method: (§1)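 K562 cells at 2×10^6 cells/mL were exposed to 10 μM compound for 30 min, then aliquots were heated for 3 min across 48°C-58°C, pooled, and extracted in PBS containing 0.5% NP-40 at 4°C. The supernatant after 21,000xg for 90 min was taken as soluble protein and measured by TMTpro 16plex LC-MS/MS with channel sums equalised. Thermal stability is reported relative to control samples, with values from duplicates. Fold changes are given on a log2 scale.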

[2] = compound: CC1=C(C=C(C=C1)NC(=O)C2=CC(=CC=C2)N(C)C)NC(=O)C3=CC=C(C=C3)O
Summary of the method: as §1

[3] = compound: CC1=CC=C(C=C1)SC2=C3C=C(SC3=CN=C2)C(=O)N
Summary of the method: as §1

[4] = compound: CC1=NC(=CC=C1)C2=C(N=C(N2)C(C)(C)C)C3=CC4=NC=CN=C4C=C3
Summary of the method: as §1

[5] = compound: CCCCN(Cc1ccc(C(=O)NO)cc1)C(=O)Nc1ccccc1 [Nexturastat A]
Summary of the method: as §1

[6] = compound: CCCS(=O)(=O)Nc1ccc(F)c(C(=O)c2c[nH]c3ncc(-c4ccc(Cl)cc4)cc23)c1F [vemurafenib]
Summary of the method: as §1

[7] = compound: CCCS(=O)(=O)Nc1ccc(F)c(C(=O)c2c[nH]c3ncc(Cl)cc23)c1F
Summary of the method: as §1

[8] = compound: CCCc1cc(C)[nH]c(=O)c1CNC(=O)c1cc(-c2ccnc(N3CCN(C)CC3)c2)cc2c1cnn2C(C)C
Summary of the method: as §1

[9] = compound: CCN(CC)Cc1ccc2cc(COC(=O)Nc3ccc(C(=O)NO)cc3)ccc2c1 [givinostat]
Summary of the method: as §1

[10] = compound: CCN(CCCOc1ccc2c(Nc3cc(CC(=O)Nc4cccc(F)c4)[nH]n3)ncnc2c1)CCOP(=O)(O)O [barasertib]
Summary of the method: as §1

[11] = compound: CC[C@@H]1C(=O)N(C)c2cnc(Nc3ccc(C(=O)NC4CCN(C)CC4)cc3OC)nc2N1C1CCCC1
Summary of the method: as §1

[12] = compound: CC[C@@H]1C(=O)N(C)c2cnc(Nc3ccc(C(=O)N[C@H]4CC[C@H](N5CCN(CC6CC6)CC5)CC4)cc3OC)nc2N1C(C)C [volasertib]
Summary of the method: as §1

[13] = compound: CC[C@H](C)N1C=C(C2=C(C=C(C=C21)C3=CN=C(C=C3)N4CCNCC4)C(=O)NCC5=C(C=C(NC5=O)C)C)C
Summary of the method: as §1

[14] = compound: CC[C@H](C)[C@@H](C(=O)N[C@@H]([C@@H](C)O)C(=O)N[C@@H](CC(C)C)C(=O)[C@]1(CO1)C)NC(=O)[C@H]([C@@H](C)CC)N(C)C(=O)C [epoxomicin]
Summary of the method: as §1

[15] = compound: CCn1c(C(=O)N(C2CC2)C2CC2)cc2c3c(ncn3C)c(Nc3cc(C)n(C)n3)nc21
Summary of the method: as §1

[16] = compound: CCn1cc(-c2ccnc3[nH]c(-c4cccc(CN(C)C)c4)cc23)c(-c2ccc(NC(=O)N(C)C)cc2)n1
Summary of the method: as §1

[17] = compound: CN(C)CC(=O)Nc1ccc2[nH]c(=O)c3ccccc3c2c1
Summary of the method: as §1

[18] = compound: CN(CCOC1=CC=C(C=C1)C[C@H]2C(=O)NC(=O)S2)C3=CC=CC=N3 (racemic) [rosiglitazone]
Summary of the method: as §1

[19] = compound: CN1C2=C(C3=C1C(=O)N(N=C3)CC4=CC(=CC=C4)N)SC(=C2)S(=O)C
Summary of the method: as §1

[20] = compound: CN1CCC(CNc2ccc3ncc(-c4cccc(OC(F)(F)F)c4)n3n2)CC1
Summary of the method: as §1

Measured: log2 fold change

CHCHD1 (UniProt Q96BP2)
inactive: [1] -0.02 | [2] -0.119 | [3] 0.279 | [4] 0.008 | [5] 0.141 | [6] -0.044 | [7] 0.024 | [8] -0.747 | [9] 0.013 | [10] -0.105 | [11] -0.054 | [12] -0.32 | [13] -0.001 | [14] -0.026 | [15] -0.028 | [16] -0.009 | [17] 0.02 | [18] 0.035 | [19] 0.033 | [20] -0.191

CDK11B (UniProt P21127)
UniProt P21127, sequence (P21127 whole entry, looked up): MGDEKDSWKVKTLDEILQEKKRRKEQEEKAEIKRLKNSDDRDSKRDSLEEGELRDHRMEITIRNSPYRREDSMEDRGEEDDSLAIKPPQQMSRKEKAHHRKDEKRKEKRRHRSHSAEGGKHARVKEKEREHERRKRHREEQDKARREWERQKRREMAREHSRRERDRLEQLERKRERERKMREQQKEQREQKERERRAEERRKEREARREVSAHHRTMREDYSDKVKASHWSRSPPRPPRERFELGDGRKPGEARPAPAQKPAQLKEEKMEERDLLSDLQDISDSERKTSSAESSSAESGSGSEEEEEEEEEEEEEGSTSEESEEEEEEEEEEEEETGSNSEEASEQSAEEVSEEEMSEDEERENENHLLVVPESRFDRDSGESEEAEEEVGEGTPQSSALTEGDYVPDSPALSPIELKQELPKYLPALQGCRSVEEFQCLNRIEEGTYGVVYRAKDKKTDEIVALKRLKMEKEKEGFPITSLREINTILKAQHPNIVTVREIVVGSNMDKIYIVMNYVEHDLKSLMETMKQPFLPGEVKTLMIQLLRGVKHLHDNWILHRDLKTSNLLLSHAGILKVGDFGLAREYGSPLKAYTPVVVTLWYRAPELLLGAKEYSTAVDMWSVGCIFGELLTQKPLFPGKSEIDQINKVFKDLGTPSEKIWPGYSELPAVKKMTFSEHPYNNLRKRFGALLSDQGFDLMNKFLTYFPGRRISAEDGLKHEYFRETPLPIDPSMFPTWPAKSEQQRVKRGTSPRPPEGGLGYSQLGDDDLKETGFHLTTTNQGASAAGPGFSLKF
inactive: [1] -0.079 | [2] 0.214 | [3] -0.109 | [4] 0.071 | [5] 0.038 | [6] 0.029 | [7] -0.064 | [8] -0.063 | [9] 0.114 | [10] 0.028 | [11] 0.087 | [12] 0.047 | [13] 0.028 | [14] -0.072 | [15] -0.07 | [16] -0.01 | [17] -0.107 | [18] 0.004 | [19] 0.005 | [20] 0.094

CERT isoform 3 (UniProt Q9Y5P4)
active: [20] 0.279
inactive: [1] 0.154 | [2] -0.103 | [3] -0.039 | [4] -0.001 | [5] -0.048 | [6] 0.101 | [7] 0.061 | [8] 0.02 | [9] -0.027 | [10] -0.002 | [11] 0.06 | [12] 0.044 | [13] 0.07 | [14] 0.058 | [15] -0.023 | [16] -0.057 | [17] -0.019 | [18] -0.017 | [19] -0.127

CBS (UniProt P35520)
UniProt P35520, sequence (P35520 whole entry, looked up): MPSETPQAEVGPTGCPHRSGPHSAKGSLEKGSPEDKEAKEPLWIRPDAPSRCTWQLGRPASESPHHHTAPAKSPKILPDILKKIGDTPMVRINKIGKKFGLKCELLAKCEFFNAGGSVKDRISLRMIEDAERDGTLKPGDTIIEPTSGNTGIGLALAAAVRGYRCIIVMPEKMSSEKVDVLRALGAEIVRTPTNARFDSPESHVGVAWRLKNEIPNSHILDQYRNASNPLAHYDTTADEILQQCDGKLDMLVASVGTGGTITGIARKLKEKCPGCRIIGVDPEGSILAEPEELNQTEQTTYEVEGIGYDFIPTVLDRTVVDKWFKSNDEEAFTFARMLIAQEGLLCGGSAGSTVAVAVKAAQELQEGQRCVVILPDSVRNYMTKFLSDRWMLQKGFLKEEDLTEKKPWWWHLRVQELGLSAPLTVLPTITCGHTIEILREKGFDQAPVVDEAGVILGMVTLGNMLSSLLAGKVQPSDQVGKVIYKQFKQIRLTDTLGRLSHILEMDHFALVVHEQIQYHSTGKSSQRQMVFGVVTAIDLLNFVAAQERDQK
inactive: [1] 0.031 | [2] -0.001 | [3] 0.004 | [4] 0.019 | [5] -0.08 | [6] -0.021 | [7] -0.004 | [8] -0.016 | [9] -0.135 | [10] 0.02 | [11] 0.007 | [12] 0.036 | [13] -0.049 | [14] 0.035 | [15] -0.019 | [16] 0.02 | [17] -0.012 | [18] 0.012 | [19] -0.073 | [20] -0.03

COX5A (UniProt P20674)
UniProt P20674, sequence (P20674 whole entry, looked up): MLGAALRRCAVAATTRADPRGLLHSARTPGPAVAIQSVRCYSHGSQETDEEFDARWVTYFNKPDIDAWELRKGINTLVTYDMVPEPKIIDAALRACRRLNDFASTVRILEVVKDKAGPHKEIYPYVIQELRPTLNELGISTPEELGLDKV
inactive: [1] -0.005 | [2] -0.074 | [3] 0 | [4] -0.016 | [5] 0.072 | [6] 0.165 | [7] -0.114 | [8] -0.093 | [9] -0.092 | [10] 0.085 | [11] 0.048 | [12] -0.08 | [13] -0.081 | [14] 0.234 | [15] -0.018 | [16] 0.072 | [17] -0.001 | [18] -0.042 | [19] -0.063 | [20] 0.269

CNN2 (UniProt Q99439)
UniProt Q99439, sequence (Q99439 whole entry, looked up): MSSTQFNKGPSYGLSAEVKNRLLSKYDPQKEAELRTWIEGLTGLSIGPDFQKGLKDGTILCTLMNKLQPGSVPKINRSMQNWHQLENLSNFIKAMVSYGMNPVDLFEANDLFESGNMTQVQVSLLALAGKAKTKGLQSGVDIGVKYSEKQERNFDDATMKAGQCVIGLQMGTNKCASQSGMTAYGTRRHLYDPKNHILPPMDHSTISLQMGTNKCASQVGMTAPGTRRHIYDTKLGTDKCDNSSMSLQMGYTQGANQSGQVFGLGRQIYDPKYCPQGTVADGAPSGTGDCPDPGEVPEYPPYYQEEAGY
active: [12] -0.354
inactive: [1] 0.034 | [2] -0.037 | [3] 0.035 | [4] 0.023 | [5] -0.042 | [6] 0.085 | [7] 0.073 | [8] 0.003 | [9] 0.063 | [10] 0.077 | [11] -0.149 | [13] 0.058 | [14] 0.106 | [15] -0.044 | [16] 0.03 | [17] 0.023 | [18] 0.063 | [19] 0.012 | [20] -0.055

CPSF3 (UniProt Q9UKF6)
UniProt Q9UKF6, sequence (Q9UKF6 whole entry, looked up): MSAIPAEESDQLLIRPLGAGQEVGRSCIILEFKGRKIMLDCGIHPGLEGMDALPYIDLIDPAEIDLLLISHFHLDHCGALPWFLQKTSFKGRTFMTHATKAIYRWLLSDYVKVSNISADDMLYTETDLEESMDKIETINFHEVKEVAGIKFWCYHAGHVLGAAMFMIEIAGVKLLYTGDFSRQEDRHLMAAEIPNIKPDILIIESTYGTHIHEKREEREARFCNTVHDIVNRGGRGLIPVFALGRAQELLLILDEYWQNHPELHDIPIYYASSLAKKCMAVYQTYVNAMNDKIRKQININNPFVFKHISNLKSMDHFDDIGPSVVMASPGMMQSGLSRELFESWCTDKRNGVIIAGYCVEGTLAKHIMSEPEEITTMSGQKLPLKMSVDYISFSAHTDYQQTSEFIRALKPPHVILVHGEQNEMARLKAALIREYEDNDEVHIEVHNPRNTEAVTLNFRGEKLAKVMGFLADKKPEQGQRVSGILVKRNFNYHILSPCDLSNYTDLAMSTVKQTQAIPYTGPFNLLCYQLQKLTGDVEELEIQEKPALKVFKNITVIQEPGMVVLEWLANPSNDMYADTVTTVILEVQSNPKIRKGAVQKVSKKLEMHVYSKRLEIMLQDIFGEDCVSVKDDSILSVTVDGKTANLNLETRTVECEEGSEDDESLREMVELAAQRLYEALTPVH
inactive: [1] -0.014 | [2] 0.005 | [3] -0.006 | [4] -0.012 | [5] -0.085 | [6] 0.017 | [7] 0.063 | [8] -0.001 | [9] -0.03 | [10] 0.022 | [11] -0.105 | [13] 0.043 | [14] -0.013 | [15] -0.032 | [16] -0.008 | [17] 0.033 | [18] 0.014 | [19] -0.032 | [20] 0.003
active: [12] -0.252

COASY isoform 2 (UniProt Q13057)
active: [12] -0.266
inactive: [1] -0.002 | [2] -0.058 | [3] 0.057 | [4] 0.029 | [5] 0.021 | [6] 0.054 | [7] 0.209 | [8] -0.007 | [9] -0.04 | [10] 0.029 | [11] -0.068 | [13] 0.027 | [14] -0.013 | [15] 0.061 | [16] -0.052 | [17] 0.038 | [18] 0.017 | [19] -0.08 | [20] -0.132

CSNK2A1 (UniProt P68400)
inactive: [1] -0.047 | [2] -0.004 | [3] -0.044 | [4] 0.025 | [5] 0.034 | [6] 0.006 | [7] 0.008 | [8] -0.018 | [9] -0.003 | [10] -0.024 | [11] 0.007 | [12] 0.04 | [13] 0.002 | [14] -0.012 | [15] 0.003 | [16] -0.117 | [17] -0.007 | [18] 0.024 | [19] -0.04 | [20] -0.233

CAMK2G isoform 6 (UniProt Q13555)
UniProt Q13555, sequence (Q13555 whole entry, looked up): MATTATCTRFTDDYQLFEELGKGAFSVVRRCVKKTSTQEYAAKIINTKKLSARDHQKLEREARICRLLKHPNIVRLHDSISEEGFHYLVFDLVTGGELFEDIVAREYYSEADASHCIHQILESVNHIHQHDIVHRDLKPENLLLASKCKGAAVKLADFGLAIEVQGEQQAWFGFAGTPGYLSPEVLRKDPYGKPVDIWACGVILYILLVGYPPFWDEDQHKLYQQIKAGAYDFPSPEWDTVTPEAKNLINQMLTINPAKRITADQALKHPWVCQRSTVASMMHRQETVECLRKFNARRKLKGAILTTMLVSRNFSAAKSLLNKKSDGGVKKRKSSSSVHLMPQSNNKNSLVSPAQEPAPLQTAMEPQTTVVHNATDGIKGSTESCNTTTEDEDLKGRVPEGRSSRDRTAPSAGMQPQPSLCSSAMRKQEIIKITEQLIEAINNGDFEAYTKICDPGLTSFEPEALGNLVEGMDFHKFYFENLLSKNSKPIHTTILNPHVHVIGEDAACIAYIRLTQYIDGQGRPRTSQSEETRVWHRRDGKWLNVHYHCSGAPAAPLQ
inactive: [1] 0.048 | [2] -0.055 | [3] 0.131 | [4] -0.011 | [5] 0.094 | [6] -0.026 | [7] 0.11 | [8] 0.15 | [9] 0.025 | [10] 0.065 | [11] 0.095 | [12] -0.15 | [13] 0.072 | [14] -0.028 | [15] -0.063 | [16] 0.042 | [17] 0.035 | [18] -0.008 | [19] 0.064 | [20] -0.319

CASP2 (UniProt P42575)
UniProt P42575, sequence (P42575 whole entry, looked up): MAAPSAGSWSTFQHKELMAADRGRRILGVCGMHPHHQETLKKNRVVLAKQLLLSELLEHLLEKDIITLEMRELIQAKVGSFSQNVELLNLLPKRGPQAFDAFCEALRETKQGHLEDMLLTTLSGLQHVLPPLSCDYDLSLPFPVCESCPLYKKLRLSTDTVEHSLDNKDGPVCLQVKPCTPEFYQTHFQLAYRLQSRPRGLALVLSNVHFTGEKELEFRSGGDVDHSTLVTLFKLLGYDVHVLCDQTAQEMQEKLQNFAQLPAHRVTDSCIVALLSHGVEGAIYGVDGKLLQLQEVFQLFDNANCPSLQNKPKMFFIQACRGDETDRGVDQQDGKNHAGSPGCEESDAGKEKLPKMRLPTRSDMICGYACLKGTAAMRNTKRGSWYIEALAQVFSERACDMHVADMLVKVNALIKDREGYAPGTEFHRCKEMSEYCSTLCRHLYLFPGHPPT
inactive: [1] 0.025 | [2] 0.001 | [3] 0.215 | [4] 0.056 | [5] 0.004 | [6] 0.026 | [7] 0.193 | [8] 0.086 | [9] 0.039 | [10] 0.026 | [11] 0.058 | [12] 0.112 | [13] 0.078 | [14] 0.024 | [15] -0.016 | [16] -0.153 | [17] 0.031 | [18] 0.072 | [19] 0.008 | [20] -0.08

CHD3 isoform 3 (UniProt Q12873)
active: [12] -0.757
inactive: [1] 0.03 | [2] -0.035 | [3] 0.016 | [4] -0.077 | [5] 0.056 | [6] 0.113 | [7] 0.138 | [8] 0.081 | [9] 0.226 | [10] 0.046 | [11] -0.093 | [13] 0.149 | [14] 0.017 | [15] -0.042 | [16] 0.067 | [17] 0.126 | [18] 0.048 | [19] 0.099 | [20] -0.144

CLASP2 isoform 3 (UniProt O75122)
active: [12] -0.326 | [20] -0.227
inactive: [1] -0.032 | [2] -0.01 | [3] 0.013 | [4] 0.012 | [5] -0.006 | [6] 0.089 | [7] 0.061 | [8] 0.029 | [9] 0.013 | [10] 0.066 | [11] -0.175 | [13] 0.054 | [14] 0.034 | [15] -0.087 | [16] -0.024 | [17] 0.051 | [18] 0.038 | [19] 0

CPT1A (UniProt P50416)
UniProt P50416, sequence (P50416 whole entry, looked up): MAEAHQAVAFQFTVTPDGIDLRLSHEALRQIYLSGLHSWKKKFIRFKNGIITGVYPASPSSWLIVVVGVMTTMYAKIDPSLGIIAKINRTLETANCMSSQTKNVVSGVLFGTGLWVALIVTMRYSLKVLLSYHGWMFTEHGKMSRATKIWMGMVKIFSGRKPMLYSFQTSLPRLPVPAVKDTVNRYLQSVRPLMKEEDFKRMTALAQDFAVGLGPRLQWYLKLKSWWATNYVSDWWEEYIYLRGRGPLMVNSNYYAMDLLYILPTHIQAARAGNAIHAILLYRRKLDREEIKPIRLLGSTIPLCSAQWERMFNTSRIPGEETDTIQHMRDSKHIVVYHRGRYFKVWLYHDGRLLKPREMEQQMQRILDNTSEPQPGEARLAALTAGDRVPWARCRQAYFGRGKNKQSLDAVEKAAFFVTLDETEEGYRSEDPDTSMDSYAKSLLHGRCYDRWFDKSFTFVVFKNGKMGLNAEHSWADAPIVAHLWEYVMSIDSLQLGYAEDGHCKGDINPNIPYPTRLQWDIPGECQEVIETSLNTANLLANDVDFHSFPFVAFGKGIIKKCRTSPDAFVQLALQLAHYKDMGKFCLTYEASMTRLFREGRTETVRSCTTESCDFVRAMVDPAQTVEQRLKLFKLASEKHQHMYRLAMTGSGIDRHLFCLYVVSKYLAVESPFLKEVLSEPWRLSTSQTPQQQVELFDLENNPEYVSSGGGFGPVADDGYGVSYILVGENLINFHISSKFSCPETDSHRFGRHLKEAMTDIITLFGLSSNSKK
active: [20] 0.333
inactive: [1] 0.069 | [2] -0.077 | [3] -0.054 | [4] -0.114 | [5] 0.083 | [6] 0.11 | [7] 0.022 | [8] 0.09 | [9] 0.048 | [10] 0.01 | [11] -0.048 | [12] -0.047 | [13] 0.045 | [14] -0.003 | [15] -0.076 | [16] -0.064 | [17] 0.013 | [18] 0.025 | [19] -0.053

CHP1 (UniProt Q99653)
UniProt Q99653, sequence (Q99653 whole entry, looked up): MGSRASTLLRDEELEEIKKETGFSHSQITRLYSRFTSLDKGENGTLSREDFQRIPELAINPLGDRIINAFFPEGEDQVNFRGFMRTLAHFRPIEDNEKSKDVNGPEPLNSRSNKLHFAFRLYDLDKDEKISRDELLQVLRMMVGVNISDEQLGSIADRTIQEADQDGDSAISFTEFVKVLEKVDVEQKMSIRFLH
inactive: [1] -0.048 | [2] -0.016 | [3] -0.112 | [4] 0.021 | [5] 0.016 | [6] 0.141 | [7] -0.042 | [8] 0.008 | [9] -0.035 | [10] 0.009 | [11] -0.069 | [12] -0.036 | [13] 0.033 | [14] 0.061 | [15] -0.006 | [16] -0.007 | [17] 0.063 | [18] -0.005 | [19] 0.034 | [20] -0.028

CETN2 (UniProt P41208)
UniProt P41208, sequence (P41208 whole entry, looked up): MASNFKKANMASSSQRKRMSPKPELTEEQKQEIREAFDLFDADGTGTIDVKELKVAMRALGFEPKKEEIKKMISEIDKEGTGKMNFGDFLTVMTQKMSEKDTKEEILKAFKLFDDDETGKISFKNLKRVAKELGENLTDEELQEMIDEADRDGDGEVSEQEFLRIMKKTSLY
active: [7] -0.335
inactive: [1] -0.015 | [2] -0.016 | [3] -0.146 | [4] -0.071 | [5] -0.188 | [6] -0.008 | [8] -0.034 | [9] -0.034 | [10] -0.013 | [11] 0.149 | [12] 0.159 | [13] -0.006 | [14] -0.074 | [15] 0.074 | [16] 0.065 | [17] -0.058 | [18] -0.01 | [19] -0.018 | [20] 0.037
